Rows were chosen to be rich in hits. Some 9.3% of all compounds tested hit in one or more screens of this group.
SMN2 splice enh = enhancers of SMN2 splice variant expression | Potency, µM (doses to about 46.1 µM), for inactives: at the top dose activity change, positive = activation, hits mostly activators | 210,000 tested, 2.8% active | HEK293 SMN2-luciferase splicing reporter, luminescence, 30-36 h; further: % of control where 0% means no effect; nearly all actives have a fitted effect of over 55% in size
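qHTS luciferase splicing reporter: luminescence rises when SMN2 exon 7 is included in transfected HEK293 cells. Compound exposure lasted 30-36 h at 37C, with 4.5 mM final sodium butyrate as control, followed by a ONE-Glo read.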
FLuc counter = counter-screen for miR-21 project: firefly luciferase inhibitors or activators; 360,000 tested, 6.9% active; AID 588342; Potency, µM (top dose mostly 57.5 µM), inactives show top-dose activity change, negative = inhibition, actives largely listed as inhibitors; purified FLuc, Km substrates, luminescence inhibition;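 further: plate controls were vehicle for no effect and reference inhibitor for full effect; nearly all actives have a fitted effect of over 55% in size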
Target sequence (P08659 whole entry, looked up): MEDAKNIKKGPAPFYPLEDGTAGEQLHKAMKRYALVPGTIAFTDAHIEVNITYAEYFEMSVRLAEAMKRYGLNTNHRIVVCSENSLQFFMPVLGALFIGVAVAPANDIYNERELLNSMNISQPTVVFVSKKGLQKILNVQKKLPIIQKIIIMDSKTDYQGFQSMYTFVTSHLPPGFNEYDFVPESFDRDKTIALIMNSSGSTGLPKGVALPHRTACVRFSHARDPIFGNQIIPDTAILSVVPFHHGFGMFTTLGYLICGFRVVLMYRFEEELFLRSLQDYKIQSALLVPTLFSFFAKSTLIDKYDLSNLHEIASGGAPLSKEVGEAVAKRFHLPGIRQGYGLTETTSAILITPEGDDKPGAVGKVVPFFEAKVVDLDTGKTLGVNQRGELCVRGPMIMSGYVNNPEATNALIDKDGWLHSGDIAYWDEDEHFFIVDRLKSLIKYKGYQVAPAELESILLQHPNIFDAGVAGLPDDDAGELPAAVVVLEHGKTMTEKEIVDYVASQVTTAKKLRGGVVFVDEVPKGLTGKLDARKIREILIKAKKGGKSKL
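Purified P. pyralis luciferase, 10 nM final, with Km-level 10 uM D-luciferin and 10 uM ATP in 50 mM Tris acetate pH 7.5, 10 mM Mg acetate, 0.01% Tween-20, 0.05% BSA; 6-point qHTS titration about 60 µM downward; luminescence read.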
NPC1 prom act = NPC1 promoter activation; Huh7 NPC1 promoter luciferase reporter, 24 h; Potency, µM (doses to about 9.22 µM), for the others: at the highest dose activation, most hits filed as activators; 320,000 tested, 2.4% active; further: % of control where 0% means no effect; nearly all actives have a fitted effect of over 60% in size
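Huh7 reporter cells (NPC1 promoter driving luciferase) are dosed with compound for 24 h at 37 °C, 5% CO2; luciferase detection reagent is then added and luminescence measured after 10 min at ambient temperature.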
Rab9 promoter act = activates the Rab9 promoter | AID 485297 | Potency, µM (titrated, usually from 9.22 µM), without a hit: at the highest dose activation, negative = inhibition, hits mostly activators | 320,000 tested, 2.8% active | Huh7 Rab9 promoter-luciferase reporter, luminescence, 24 h; further: % of control where 0% means no effect; nearly all actives have a fitted effect of over 60% in size
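Steps: seed 1500 Huh7 Rab9-luc cells per well, rest 2 h at 37 °C; add compound in DMSO; incubate 24 h; add luciferase reagent, 10 min ambient; read luminescence.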
ELG1 genotox = inducers of genotoxicity in HEK293T ELG1-luciferase cells. HEK293T ELG1-luciferase reporter, luminescence, 16 h. Potency, µM (highest dose often 46 µM), for the others: at the top dose activity change, positive = activation, usual class: activators. 330,000 tested, 1.3% active; further: % of control where 0% means no effect; nearly all actives have a fitted effect of over 60% in size
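Quantitative HTS format in 1536-well plates. HEK293T ELG1-luciferase reporter cells receive test compound and are incubated 16 hr at 37 °C, 5% CO2; ONE-Glo added, 30 min room temperature, then luminescence read.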
ELG1 repair inh = blocks ELG1-dependent DNA repair in HEK293T cells. HEK293T ELG1-luciferase reporter, luminescence, 16 h; DNA damage induced by 5-fluorouridine. Potency, µM (doses to about 46.1 µM), for inactives: at the highest dose activity change, negative = inhibition, most hits filed as inhibitors. 330,000 tested, 2.3% active; further: on the % scale 0 is the no-effect control and ±100 the full control effect; nearly all actives have a fitted effect of over 55% in size
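HEK293T cells expressing luciferase-tagged ELG1 (2,000/well) received 5-Fluorouridine plus compound or DMSO for 16 hr at 37 °C. Luciferase was read by ONE-Glo luminescence after 30 min at room temperature.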
* hit, by the source's call; u = inconclusive; x = no result given. The call rests on the fitted dose curve; in most records, active means well fitted curve in the direction sought with a large enough effect; inconclusive means small, poorly fitted or top-dose-only effect, or another doubt; inactive means no such curve, though single readings can be large; an effect the other way counts as inactive or inconclusive. Potency means the concentration at half of the fitted maximal effect.

SMILES	SMN2 splice enh	FLuc counter	NPC1 prom act	Rab9 promoter act	ELG1 genotox	ELG1 repair inh
Cc1ccc(N(Cc2ccccc2)C(=O)c2ccc(F)cc2)cc1	x	-0.3%	1.5%	0.0%	3.6%	-2.1%
CC(C)c1ccc(C(=O)Nc2nnc(S(=O)(=O)N3CCOCC3)s2)cc1	x	16.9µM*	-4.5%	0.3%	-1.6%	-8.6%
COc1cccc(/C=C2\N=C3CCCCCN3C2=O)c1	-0.4%	13.5µM*	0.1%	2.4%	u	u
N/C(=N\OC(=O)c1cc(Cl)ccc1Cl)c1ccncc1	x	13.5µM*	19.7%	u	u	u
Cc1ccc(Nc2nnc(SCC(=O)Nc3ccccc3[N+](=O)[O-])s2)cc1	3.3%	u	6.7%	4.7%	2.5%	-5.6%
COc1ccc(-c2onc(C)c2C)cc1S(=O)(=O)NC1CCC(C)CC1 (configuration not stated)	x	0.6%	x	x	x	x
CCc1nc2c(sc3nc4c(cc32)COC(C)(C)C4)c(=O)n1CCN(CC)CC	-13.0%	1.6%	-3.6%	-7.9%	4.4%	u
Cc1ccc(-c2cc(C(=O)N3CCCC(C(F)(F)F)C3)c3ccccc3n2)o1 (configuration not stated)	x	12µM*	3.5%	8.7%	-2.0%	11.0%
CCOc1ccc(NC(=O)Nc2ccc3snnc3c2)cc1	13.3%	-3.2%	x	x	x	x
N/C(CS(=O)(=O)c1ccccn1)=N\OC(=O)c1ccccc1Cl	x	u	2µM*	2.24µM*	u	u
Cn1cccc1/C=N/NC(=O)Cc1cccc2ccccc12	-49.8%	-15.1%	-7.2%	-8.5%	-1.6%	13µM*
NC(=O)N/N=C/c1ccccc1OC(=O)c1cc2ccccc2oc1=O	x	u	12.7%	16.9%	u	u
CCCN1CNc2c(c(=O)[nH]c(=S)n2-c2ccc(Cl)cc2)C1	-25.5%	0.6%	0.0%	-14.0%	u	-0.4%
CCCOc1ccc(CSc2n[nH]c(C)n2)cc1	x	19µM*	2.82µM*	2.82µM*	u	u
O=C1CCCC2=C1C(c1ccco1)Nc1ccc3ccccc3c12 (configuration not stated)	-12.6%	u	0.6%	2.7%	1.2%	-13.7%
O=C(Nc1ccc(-c2cn3c(n2)SCC3)cc1)c1ccco1	x	8.49µM*	2.51µM*	0.891µM*	u	u
COc1ccc(/C=C/C(=O)Oc2cccc(/C=N/NC(=O)Cc3ccc(Br)cc3)c2)cc1	x	u	3.55µM*	3.16µM*	u	u
Cc1[nH]c2ccccc2c1/C=N/NC(=O)c1cc(-c2ccncc2)nc2ccccc12	x	u	-24.6%	-6.0%	-5.3%	u
COc1cc(C(=O)N(Cc2cccnc2)c2nc3cc(C)c(C)cc3s2)cc(OC)c1OC	x	-0.3%	x	x	x	x
CCCN1CCN(C(=O)c2cc3c(s2)-c2ccccc2OC3)CC1	x	7.57µM*	u	3.98µM*	14.6µM*	u
COc1ccccc1COC(=O)N/C=C/c1ccco1	u	15.1µM*	u	u	9.9%	4.1%
Cc1cc(C)c2c(CC(=O)N(Cc3ccc(Cl)cc3)Cc3ccco3)coc2c1	-30.1%	2.1%	x	x	x	x
Cc1ccc(NC(=O)c2ccc3c(c2)NC(=O)CS3)nc1	x	u	u	u	9.2µM*	u
Cc1ccc(-n2nc3ccc(NC(=O)c4ccco4)cc3n2)cc1	0.8%	9.53µM*	18.6%	u	14.6µM*	u
O=C(/C=C/c1ccc(OC2CSC2)cc1)c1ccccc1	12.8%	0.536µM*	3.55µM*	1.78µM*	u	u
COc1ccc(C(=O)CC(=O)C(=O)Nc2ccc(Cl)cc2)cc1	x	-0.9%	-2.7%	-4.6%	-6.3%	u
Cc1ccc(N(C)C(=O)Cn2ncc3c([nH]c4ccccc43)c2=O)cc1C	x	-17.6%	x	x	x	x

Screening results from PubChem.
